Screens (PubChem BioAssay)
An excerpt weighted towards active compounds, which were near 3.9% of everything screened.
PLC-beta3 inh – inhibitors of human phospholipase C beta3; 370,000 compounds, 0.18% hits; Q01970; inhibition, % at 12.2 µM; Purified PLC-beta3, fluorogenic substrate, fluorescence; in the data active = inhibition above about 11%;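 also: 0% = median of compound wells on plate and 100% = full blocker control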
Target sequence (Q01970 whole entry, looked up): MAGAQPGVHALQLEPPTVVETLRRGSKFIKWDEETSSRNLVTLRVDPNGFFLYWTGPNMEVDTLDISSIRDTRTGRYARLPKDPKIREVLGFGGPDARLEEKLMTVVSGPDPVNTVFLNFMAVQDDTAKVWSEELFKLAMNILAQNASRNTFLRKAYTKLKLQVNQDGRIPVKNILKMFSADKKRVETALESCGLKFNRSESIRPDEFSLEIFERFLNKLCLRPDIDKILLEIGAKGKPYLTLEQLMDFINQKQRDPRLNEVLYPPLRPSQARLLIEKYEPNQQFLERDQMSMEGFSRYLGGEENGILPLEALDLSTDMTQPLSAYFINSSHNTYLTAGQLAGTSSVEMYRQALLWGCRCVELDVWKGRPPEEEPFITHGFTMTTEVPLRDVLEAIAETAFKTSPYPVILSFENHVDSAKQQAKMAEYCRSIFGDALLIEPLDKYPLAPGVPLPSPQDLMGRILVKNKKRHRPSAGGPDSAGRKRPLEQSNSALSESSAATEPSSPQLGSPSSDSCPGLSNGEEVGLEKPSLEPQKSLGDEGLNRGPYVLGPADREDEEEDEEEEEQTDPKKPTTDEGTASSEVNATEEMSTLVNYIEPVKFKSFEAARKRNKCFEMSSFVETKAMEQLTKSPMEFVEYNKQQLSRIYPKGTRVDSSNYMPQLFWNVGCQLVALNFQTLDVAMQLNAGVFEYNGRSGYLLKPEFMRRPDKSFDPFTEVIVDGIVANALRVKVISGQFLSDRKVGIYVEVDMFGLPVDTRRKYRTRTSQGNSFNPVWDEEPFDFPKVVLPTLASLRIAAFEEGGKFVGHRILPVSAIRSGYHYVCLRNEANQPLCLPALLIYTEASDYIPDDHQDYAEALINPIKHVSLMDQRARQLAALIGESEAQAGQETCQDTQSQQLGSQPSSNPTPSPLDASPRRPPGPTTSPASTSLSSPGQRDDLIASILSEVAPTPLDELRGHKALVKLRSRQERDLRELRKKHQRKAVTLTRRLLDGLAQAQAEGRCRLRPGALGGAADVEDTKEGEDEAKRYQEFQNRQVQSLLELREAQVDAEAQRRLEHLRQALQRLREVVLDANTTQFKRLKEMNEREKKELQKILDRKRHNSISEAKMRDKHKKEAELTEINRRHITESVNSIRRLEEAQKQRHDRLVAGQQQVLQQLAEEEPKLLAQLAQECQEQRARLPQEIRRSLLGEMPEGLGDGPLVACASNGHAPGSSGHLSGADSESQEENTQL
sPLA2-III inh – Blocks human group III sPLA2 activity | Q9NZ20 | QFRET BODIPY PC-A2 liposome hydrolysis, fluorescence | inhibition, % at 12.2 µM | 370,000 compounds, 0.56% hits;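 active = inhibition above mean plus 3 SD of compounds lying within the high and low control bounds, cut at about 19% in these data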;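 also: 0% = median of test compound wells and 100% = no enzyme DMSO wells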
PLCg1 inh – PLC-gamma1 (human) inhibition, primary screen. 370,000 compounds, 0.84% hits. inhibition, % at 12.2 µM. purified PLC-gamma1, fluorogenic substrate, fluorescence. AID 720700; in the data active = inhibition above about 9.5%
HIF activator – HIF pathway transcriptional activation | 300,000 compounds, 0.32% hits | activation, % at 7.5 µM (by protocol) | U2OS HRE-luciferase reporter, luminescence; normalized: DMSO 0%, desferrioxamine 100%;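 active = mean activation of at least 10% of the iron chelator positive control signal, with at least half of replicates also reaching 10%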
AHR act – activates the human aryl hydrocarbon receptor. P35869. AHR-responsive luciferase reporter cells, luminescence. activation, % at 5 µM. 320,000 compounds, 2.5% hits; in the data active = activation above about 47%;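 also: 0% = vehicle wells and 100% = reference agonist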
CR mimetic SO – yeast age-related superoxide inhibition as caloric restriction mimetic. 330,000 compounds, 0.18% hits. S. cerevisiae aged cells, superoxide DHE fluorescence; stronger effect = lower value. superoxide response (% of plate mean), % at 10 µM;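 active = superoxide response under a set limit, about three screen SD below normal, cut at about 65% in these data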;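 also: yeast aged for seven days with compound at 30 °C before DHE staining; 100% = average MFI of all compound-treated wells on the plate with controls excluded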
Active calls of the source: *; i = inactive; x = no result shown.

SMILES	PLC-beta3 inh	sPLA2-III inh	PLCg1 inh	HIF activator	AHR act	CR mimetic SO
Cn1cc(P(=S)(N2CCOCC2)N2CCOCC2)cc1P(=O)(N1CCOCC1)N1CCOCC1	-4	7	18*	1	3	123
N=c1oc2ccc3ccccc3c2cc1-c1nc(-c2ccccc2)cs1	-8	1	-9	0	15	94
CCc1noc(C)c1C(=O)Nc1nc2c(F)cc(F)cc2s1	-15	-4	-10	x	61*	89
C[C@@H]1CC(=O)NN=C1c1ccc(NN=C(C#N)C#N)cc1	-37	9	1	x	x	x
Brc1ccc2nc(-c3c[nH]c4ccccc34)cn2c1	-95	-2	-56	5	45	94
CC(=O)N1CCN(C(=O)CNC(=O)c2ccc(C)s2)CC1	-3	-4	1	x	x	x
Cc1ccc(CNC(=O)C2CCCN(c3cnccn3)C2)cc1 (configuration not stated)	-43	5	-26	0	58*	85
Cc1nc(Nc2ccc3c(c2)OCO3)c2oc3ccccc3c2n1	-60	5	-46	1	65*	86
O=C(Nc1nnc(C2CC2)o1)c1ccc(S(=O)(=O)N2CCCCC2)cc1	-2	-3	1	1	6	131
Cc1ccc(-c2cc(N)n(-c3ccc(C)cc3)n2)cc1	-4	-4	-1	-1	52*	105
Cc1ccc(NC2CCCN(C(=O)c3cccnc3)C2)cc1C (configuration not stated)	-6	7	-4	0	48*	103
CCOc1ccccc1Nc1nc(-c2sc(NC(=O)c3ccco3)nc2C)cs1	-57	-10	-40	-9	66*	101
O=C(Nc1ccnc(-c2cccnc2)n1)c1cccs1	-7	3	-1	0	64*	88
CC(C)CN1C(=O)C[C@]2(C(=O)N(C)c3ccc(NS(=O)(=O)C4CCCCC4)cc32)C1c1ccccc1 (some centres not stated)	-3	2	-2	x	x	x
COc1ccc(CCNC(=O)C(=O)c2c[nH]c3ccccc23)cc1OC	0	-13	3	-12	x	98
O=[N+]([O-])c1cc(Cc2ccccc2)cc(C=Nc2ccc(N3CCOCC3)cc2)c1O	x	x	x	-1	1	85
CCN1CCc2nc3ccccc3c(C(=O)Nc3ccc(NC(C)=O)cc3)c2C1	-12	1	-1	0	8	90
O=c1c2ccccc2nnn1Cc1ccc(F)cc1	0	0	2	-1	6	74
COc1cccc(-c2sc3ccc(OC)cc3c2C#CCCO)c1	-27	-10	-15	x	69*	100
OC(CSc1c(Cl)cccc1Cl)CN1CCN(c2ccc(F)cc2)CC1 (configuration not stated)	8	0	15*	1	2	81
O=C(CSc1nc2ccccc2[nH]1)Nc1cc(C(F)(F)F)ccc1N1CCOCC1	2	-7	2	0	0	112
Cc1cc(NC(=O)c2c([N+](=O)[O-])c(C)nn2C)no1	3	2	2	0	70*	80
CCOc1cc(C(=O)Nc2cccnc2)cc(OCC)c1OCC	-4	-3	-4	0	73*	105
Oc1c(Cl)cccc1C=Nc1cc(C(F)(F)F)ccc1N1CCCC1	-11	-5	-6	0	11	100
CN(C)c1ccc(C(=O)NC2CCCCN(Cc3cccc(Cl)c3)C2=O)cc1 (configuration not stated)	-7	-9	-7	x	x	x
SMILES	PLC-beta3 inh	sPLA2-III inh	PLCg1 inh	HIF activator	AHR act	CR mimetic SO
O=C(N/N=C/c1sc(N2CCCCC2)nc1-c1cccs1)C1CC1	-97	-4	-90	0	68*	103
Cc1nnc(-c2cccc(Br)c2)c2cn(-c3ccc(Br)cc3)nc12	-2	-1	1	0	89*	87
O=C(Nc1nc2ccccc2s1)c1cc(-c2ccco2)nc2ccccc12	-483	-12	-380	0	56*	93
CN1C(=O)C2(N=c3ccccc3=N2)c2ccccc21	x	x	x	0	51*	113
COc1ccc(C(=S)N2CCNCC2)cc1	4	4	1	-1	4	112
CSCCC(NC(=O)c1ccco1)c1nc2ccccc2[nH]1 (configuration not stated)	-6	10	6	0	1	89
COc1ccc(C(=O)N=c2sc3c(C)ccc(OC)c3n2C)cc1	-36	-1	-29	5	56*	97
